The list is not random: actives were taken first. Their share in the collection is about 2.8%.
POLK inh – DNA polymerase kappa (human) inhibition. 0.53% of 400,000 active. AID 588579. Potency, µM (doses to about 107 µM), most hits filed as inhibitors. Q9UBT6. purified Pol kappa, fluorescent DNA synthesis assay, 10 min
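Readout: fluorescence, taken kinetically at 0 and 10 min. Conditions: 10 nM Pol kappa, 15 min RT compound preincubation, 50 nM substrate final. Controls: enzyme-free buffer wells.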
POLB inh – blocks human DNA polymerase beta activity; 1.3% of 340,000 active; Pol beta primer extension/strand displacement, fluorescence kinetic; AID 485314; P06746; Potency, µM (titrated, usually from 114 µM), actives largely listed as inhibitors
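Curves were derived by four-parameter Hill fits of normalized qHTS data. The kinetic fluorescent primer-extension read was taken at 0 and 10 min after 50 nM substrate, following a 15 min room-temperature preincubation of 10 nM enzyme with compounds.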
WRN inhibitor – inhibitors of human WRN helicase. AID 651768. Q14191. 0.46% of 360,000 active. Potency, µM (highest dose often 114 µM), actives largely listed as inhibitors. WRN helicase unwinding, fluorescent forked duplex, kinetic; note: nearly all actives have a fitted effect of over 55% in size
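Kinetic fluorescence helicase assay: unwinding of a quenched forked DNA duplex (100 nM final) with 2 mM ATP final raises red fluorescence (525/598 nm). Compounds sat 15 min at room temperature with 20 nM WRN beforehand.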
Pol iota inh – blocks human DNA polymerase iota activity; Q9UNA4; Pol iota fluorescent replication assay, 10 min; Potency, µM (highest dose often 115 µM), most hits filed as inhibitors; 1% of 390,000 active; AID 588590
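Pol iota at 10 nM preincubated 15 min with compounds at room temperature; reaction started with fluorescent substrate, 50 nM final. Fluorescence read kinetically at 0 and 10 min; buffer-only wells as negative control.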
POLH inh – DNA polymerase eta (human) inhibition; Q9Y253; recombinant Pol eta, fluorescent DNA replication assay; Potency, µM (highest dose often 114 µM), most hits filed as inhibitors; 1.2% of 390,000 active; AID 588591
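Fluorescent replication assay: 50 nM final substrate added after a 15 min room-temperature compound preincubation with 10 nM enzyme. Signal taken at 0 min and again at 10 min.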
PI5P4Ka inh – PI5P4K alpha (human) kinase inhibition; PI5P4Kalpha enzyme, ADP-Glo luminescence, 60 min; stronger effect = lower value; max response, %; 1.2% of 330,000 active; AID 652105; active = max response of -50% or lower; inconclusive = between -30% and -50%; inactive = -30% or higher; note: value at the top dose of about 77 µM
Target sequence (P48426 whole entry, looked up): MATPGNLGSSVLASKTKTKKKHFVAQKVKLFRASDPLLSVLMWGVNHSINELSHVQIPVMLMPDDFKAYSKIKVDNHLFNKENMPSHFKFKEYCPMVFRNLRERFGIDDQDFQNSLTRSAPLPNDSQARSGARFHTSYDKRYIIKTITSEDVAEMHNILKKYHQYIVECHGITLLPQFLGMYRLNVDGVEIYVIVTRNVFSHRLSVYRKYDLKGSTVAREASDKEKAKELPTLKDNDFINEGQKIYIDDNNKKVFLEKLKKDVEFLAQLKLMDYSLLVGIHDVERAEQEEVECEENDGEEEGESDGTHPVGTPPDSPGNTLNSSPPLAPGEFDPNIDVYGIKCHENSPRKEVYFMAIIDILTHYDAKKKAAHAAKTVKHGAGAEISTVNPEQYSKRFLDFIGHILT
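Controls without substrate or without enzyme flank wells where PI5P4Kalpha converts substrate using 5 microM ATP (final). Incubation lasts 60 minutes at room temperature; ADP formed is read by ADP-Glo luminescence.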
A number is an active result; i = inactive; ? = inconclusive; nt = not tested or not shown; [ ] = another dose, or the depositor's remark. Unless noted, calls come from the whole dose curve; as a rule, active = well fitted curve in the direction sought with a large enough effect; inconclusive = small, poorly fitted or top-dose-only effect, or another doubt; inactive = no such curve, though single readings can be large; an effect the other way counts as inactive or inconclusive.

SMILES	POLK inh	POLB inh	WRN inhibitor	Pol iota inh	POLH inh	PI5P4Ka inh
COc1ccc(NC(=S)NNc2ccc(S(=O)(=O)Nc3ccccc3C(=O)O)cc2[N+](=O)[O-])cc1	?	i	i[11.6 µM]	?	?	-71.3
O=C(NC(=S)Nn1cnnc1)c1ccc(F)cc1Cl	i	i	i	i	i	-53.6
COc1cccc(NS(=O)(=O)c2ccc3c(c2)CCCN3C(C)=O)c1	i	79µM	i	i	i	nt
COc1cc(O)c(CCO)c2c1C(=O)C[C@@H](C)O2	i	i	i	i	i	i
O=c1cc(-c2ccc(O)cc2)oc2c(-c3c(O)cc(O)c4c(=O)cc(-c5ccc(O)cc5)oc34)c(O)cc(O)c12	?	nt	i	?	25µM	?
COc1ccc(S(=O)(=O)c2cnc(SCC(=O)Nc3cc(F)ccc3C)[nH]c2=O)cc1Cl	i	50.1µM	nt	i	?	nt
c1ccc2oc(NC3=NCN(CC4CCCO4)CN3)nc2c1 (stereo unspecified)	i	i	i	i	i	i
CCC(=O)Nc1c(C#N)c2nc3ccccc3nc2n1-c1ccc(C)cc1	i	nt	i	i	i	i
COC1=CC(=O)OC(c2cccc(C#N)c2)C1 (stereo unspecified)	nt	nt	i	nt	nt	i
O=C(NCc1cc2ccccc2[nH]1)C1CCC(=O)N(CCCN2CCCC2=O)C1 (stereo unspecified)	i	i	i	i	i	i
O=C(CCc1nc2ccccc2c(=O)[nH]1)N1CCN(c2ccccc2Cl)CC1	i	nt	i	i	i	i
CCOCCCNC(=O)c1ccc(Cn2c(=O)c3cccn3c3cccnc32)cc1	i	?	nt	i	i	nt
COc1cc(/C=N/Nc2nncn2N)ccc1OCc1c(C)no[n+]1[O-]	i	i	i[11.6 µM]	7.08µM	i	i
CCOc1ccc(Oc2c(/C=N/NC(=O)C3CC3)c(C)nn2-c2ccccc2)cc1	i	i	i	i	i	i
COc1ccc(OC)c(-c2nnc3n2N=C(c2ccc(OC)c(OCC4CC4)c2)CS3)c1	?	nt	nt	i	i	nt
O=[N+]([O-])c1c(NCCCO)cc(SCc2ccco2)c2nonc12	i	50µM	i	i	i	i
CN(C(=O)Cn1c(=O)n(Cc2ccc(C(=O)NCc3ccc4c(c3)OCO4)cc2)c(=O)c2ccccc21)c1ccccc1	i	i	nt	i	i	nt
Cc1cccc(N(C)C(=O)CN(C)S(=O)(=O)c2ccc3[nH]c4c(c3c2)CCCC4)c1	i	i	nt	i	i	nt
Cc1ccccc1NC(=O)/C(C#N)=C\c1cc(C)n(-c2ccc(C(=O)O)cc2)c1C	i	?	i[11.6 µM]	i	22µM	i
O=C(NNC(=O)C1CC(c2cccs2)=NO1)Nc1ccc(Cl)cc1 (stereo unspecified)	i	45µM	i	?	i	i
Cc1cccc(-c2nc(C(N)=O)c3c(n2)n(-c2ccc4c(c2)OCO4)c(=O)n3C)c1	i	i	nt	i	i	nt
CC(/C=N/NC(=O)c1nnn(-c2nonc2N)c1CN(C)C)=C\c1ccco1	79.4µM	i	i[11.6 µM]	20µM	i	i
C/C(=N/NC(=O)CNC(=O)/C=C/c1ccco1)c1ccc(Cl)cc1	i	22.4µM	i	i	i	?
CCOC(=O)COc1ccc(Br)cc1/C=C\c1[nH]c(=O)[nH]c(=O)c1[N+](=O)[O-]	i	?	i[11.6 µM]	89µM	13µM	-74
CCCCC(=O)Nc1c2c(nn1-c1ccc(C)cc1)CS(=O)(=O)C2	i	i	i	i	i	i
SMILES	POLK inh	POLB inh	WRN inhibitor	Pol iota inh	POLH inh	PI5P4Ka inh
C/C(CC(=O)Nc1ccc2ccccc2c1)=N\NC(=O)c1cnccn1	i	i	i	i	i	i
COc1cccc2[nH]c3ccccc3c(=O)c12	i	i	i	i	?	i
O=C(Nc1ccc2c(c1)nc1n2CCSC1)c1ccco1	i	11µM	i	32µM	?	?
C=C1C(=O)O[C@@H]2[C@@H]1CC/C(C)=C\CC[C@@]1(C)O[C@H]21	i[12 µM]	nt	nt	nt	nt	nt
Cn1ncc([N+](=O)[O-])c1C(=O)Nc1ccccc1C(=O)O	i	i	i	i	i	-52
C=CC1=C(C)C2=Cc3c(C=C)c(C)c4[n]3[Sn+2][n]3c(c(C)c(CCC(=O)O)c3=CC3=NC(=C4)C(C)=C3CCC(=O)O)=CC1=N2	13µM	nt	nt	nt	nt	nt
CCOCCc1nn2c(=O)cc(COC(=O)CNC(=O)c3ccc(F)cc3)nc2s1	i	i	nt	i	i	nt
CCOC(=O)COc1ccc(Br)cc1/C=C/c1[nH]c(=O)[nH]c(=O)c1[N+](=O)[O-]	i	56µM	i[11.6 µM]	?	45µM	-59
O/C(=C\c1nc2ccccc2nc1/C=C(\O)c1ccccc1)c1ccccc1	i	i	44.7µM	i	i	i
O=c1[nH]c2ccc(Cl)cc2[nH]1	i	nt	i	i	i	i
CCc1nnc(NS(=O)(=O)c2ccc(N3C(=O)C4CC=C(Cl)CC4C3=O)cc2)s1 (stereo unspecified)	i	i	i[11.6 µM]	?	45µM	i
O=C(NCc1ccco1)C1Cc2ccccc2CN1S(=O)(=O)c1ccccc1F (stereo unspecified)	?	nt	?	12.6µM	10µM	-61.5
CC(C)(C)C(=O)c1c(N)[nH]c(C(=O)c2ccccc2)c1-c1ccc(Br)cc1	nt	nt	i	nt	nt	i
O=C(Nc1ccc(OCc2cc(=O)n3c4c(sc3n2)CCCC4)cc1)c1ccc(F)cc1	i	i	nt	i	i	nt
Cc1nn(CCO)c2ncc(C(=O)c3cc(F)ccc3O)cc12	i	i	i	i	i	i
CCN1C(=O)c2ccc(C(=O)Nc3ccc4c(c3)OCO4)cc2C1=O	i	i	i	i	?	i
Cc1cc(N2CCN(c3ccccc3F)CC2)n2cnnc2n1	i	i	nt	i	i	nt
O=C(NCC1CCCN1S(=O)(=O)c1cccs1)c1ccccc1F (stereo unspecified)	i	nt	i	i	i	i
CCOC(=O)[C@]12CCCC=C1N(Cc1cccc3ccccc13)C(=O)[C@H](CC(=O)NCC1CCCCC1)C2	nt	nt	i	nt	nt	i
Cn1c(N)c(C(=O)COC(=O)c2ccccc2C(=O)c2ccc(Cl)c([N+](=O)[O-])c2)c(=O)n(C)c1=O	i	nt	i	i	i	i
CCOC(=O)C1Nc2ccccc2C2C(O)C(O)CC12 (stereo unspecified)	i	nt	i	25µM	i	i
O=Cc1ccc(C(=O)OCC(=O)NCc2ccco2)cc1	i	nt	i	i	?	-53
CCOC(=O)c1c(NC(=O)/C=C\C(=O)O)sc(C)c1-c1ccccc1	i	i	i	i	i	?
Cc1ccc(S(=O)(=O)N2CCN(c3nc(-c4cncn4C)nc4ccccc34)CC2)cc1	i	nt	nt	i	nt	nt
CCc1nnc(NC(=O)c2ccc(Cl)c(S(=O)(=O)N3CCc4ccccc43)c2)s1	i	20µM	i	?	?	i
COc1cccc(Oc2cc(NN3CCCCC3)c([N+](=O)[O-])cc2[N+](=O)[O-])c1OC	i	56µM	i	?	i	i

Assay outcomes from PubChem BioAssay.
